# From PubChem BioAssay (EPA / NIEHS)
# Several values for one entry are separate records, joined by “and”; a condition that tells them apart may be missing. Identical values can stand only once. Inconclusive results are not listed. The source holds several records for some structures; these can differ, active in one and inactive in another. Activity calls are given as the source filed them. Rule for the calls, unless noted: active = hit-call score of the fitted dose curve at least 0.9, where 1 is the maximum; inconclusive = response in the unintended direction; inactive = score below 0.9.
# Legend:
# [1] = target: human Peroxisome Proliferator-activated Receptor alpha (PPARa), PPARA (gene 5465) (UniProt Q07869); test: ATG_PPARa_TRANS: Attagene TRANS-FACTORIAL HepG2 Assay for human Peroxisome Proliferator-activated Receptor alpha (PPARa) (AID 2283001)
# In short: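 Gain-of-signal endpoint: reporter mRNA induction relative to DMSO, detected by fluorescent RT-PCR and capillary electrophoresis. HepG2 cells transiently carried GAL4-UAS-driven reporter units plus NR-Gal4 fusion; exposure lasted 24 h.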
# [2] = target: human RAR-related Orphan Receptor gamma (RORg), RORC (gene 6097) (UniProt P51449); test: ATG_RORg_TRANS: Attagene TRANS-FACTORIAL HepG2 Assay for human RAR-related Orphan Receptor gamma (RORg) (AID 2283011)
# In short: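 Chimeric RORg-Gal4 transactivation in transfected HepG2; 24 h exposure; RT-PCR/capillary electrophoresis readout of reporter mRNA, DMSO baseline.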
# [3] = target: Retinoic acid receptor RXR-alpha (Homo sapiens) (UniProt P19793); test: OT_NURR1_NURR1RXRa_0480: Odyssey Thera (OT) 8-hour HEK293T Protein Complementation Assay for Nurr1/retinoid X receptor (RXR) (AID 2283385)
# In short: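 8 h compound exposure, HEK293T; Nurr1/RXRα fragment complementation; fluorescence intensity; positive fitting direction vs DMSO baseline.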
# [4] = target: Retinoic acid receptor RXR-alpha (Homo sapiens) (UniProt P19793); test: OT_NURR1_NURR1RXRa_1440: Odyssey Thera (OT) 24-hour HEK293T Protein Complementation Assay for Nurr1/retinoid X receptor (RXR) (AID 2283386)
# In short: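 Interaction of Nurr1 with RXRα brings fused reporter fragments together in human HEK293T cells, restoring a functional reporter. Fluorescence intensity is measured 24 h after chemical treatment, and values are analysed in the positive direction against DMSO.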
# [5] = ACEA_AR_agonist_AUC_viability: ACEA Biosciences xCELLigence Real-Time Cell Analysis on Androgen Receptor Agonism for Viability (AID 2283775)
# In short: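 Real-time impedance tracking of 22Rv1 growth, readings every 5 min for 5 h then hourly; area-under-curve viability endpoint at 80 hours, relative to DMSO. Compounds at eight concentrations, 1:4 steps, top 100 uM, n = 2.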
# [6] = ACEA_AR_antagonist_AUC_viability: ACEA Biosciences xCELLigence Real-Time Cell Analysis on Androgen Receptor Antagonism for Viability (AID 2283776);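 note: 22Rv1 human prostate cancer cells growing on impedance electrode plates; hits lower the growth signal relative to DMSO meaning cytotoxicity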
# In short: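 22Rv1 prostate cells, continuous dosing up to 100 uM final (0.5% DMSO max), duplicate plates. Growth measured by impedance; AUC at 80 h, loss of signal vs DMSO.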
# [7] = BSK_BT_PBMCCytotoxicity: PBMC Cytotoxicity Assessment in the BioMAP Diversity Plus: BT Assay (AID 2284225; active = hit-call score of the fitted dose curve at least 0.9, where 1 is the maximum; inactive = score below 0.9;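 note: PBMC viability measured by Alamar Blue dye reduction fluorescence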); conditions: primary human B cells with PBMC
# In short: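 PBMC (75,000/well) pretreated with compound 1 h, then activated with SEB and TSST-1 (20 ng/mL each final), incubated 90 h; Alamar Blue added 6 h, fluorescence read at 546/580 nm. Fitted relative to DMSO.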
# [8] = read-out: Secreted IgG (sIgG), gene 3500; test: BSK_BT_sIgG: BioMAP Diversity Plus: BT Assay for Secreted IgG (sIgG) Biomarker Activity (AID 2284226; active = hit-call score of the fitted dose curve at least 0.9, where 1 is the maximum; inactive = score below 0.9); conditions: primary human B cells with PBMC
# In short: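 Read-out: ELISA for secreted IgG after 24 h of chemical exposure in a B cell plus PBMC co-culture. Values reflect upward-direction fitting against DMSO negative controls.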
# [9] = BSK_BT_Bcell_Proliferation: Viability Assessment in the BioMAP Diversity Plus: BT Assay for B cell Proliferation (AID 2284227; active = hit-call score of the fitted dose curve at least 0.9, where 1 is the maximum; inactive = score below 0.9); conditions: primary human B cells with PBMC
# In short: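 SRB-based protein staining (0.1% SRB after 10% TCA fixation, 560 nm) quantifies proliferation in human B cells co-cultured with PBMC, 72 h post-dosing, with signal gain scored relative to DMSO negative control.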
# [10] = read-out: Interleukin 6 (IL6), IL6 (gene 3569); test: BSK_BT_xIL6: BioMAP Diversity Plus: BT Assay for Interleukin 6 (IL6) Biomarker Activity (AID 2284228; active = hit-call score of the fitted dose curve at least 0.9, where 1 is the maximum; inactive = score below 0.9); conditions: primary human B cells with PBMC
# In short: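 IL-6 secretion measured (Luminex xMAP) in human primary B cell + PBMC co-culture at 24 h of chemical exposure; DMSO served as negative control and activity baseline, with curves fitted for increase.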
# [11] = read-out: Interleukin 17A (IL17A), IL17A (gene 3605); test: BSK_BT_xIL17A: BioMAP Diversity Plus: BT Assay for Interleukin 17A (IL17A) Biomarker Activity (AID 2284229; active = hit-call score of the fitted dose curve at least 0.9, where 1 is the maximum; inactive = score below 0.9); conditions: primary human B cells with PBMC
# In short: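 Human primary B cells plus PBMC, treated 24 h with chemicals; supernatant IL-17A quantified on Luminex xMAP beads. Gain of signal over DMSO control scored as activity.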
# [12] = read-out: Tumor necrosis factor (Homo sapiens) (UniProt P01375); test: BSK_BT_xTNFa: BioMAP Diversity Plus: BT Assay for Tumor necrosis factor alpha (TNF-alpha) Biomarker Activity (AID 2284230; active = hit-call score of the fitted dose curve at least 0.9, where 1 is the maximum; inactive = score below 0.9); conditions: primary human B cells with PBMC
# In short: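 Compounds were added to a B cell plus PBMC co-culture, and after 24 h secreted TNF-alpha was quantified with Luminex xMAP technology, with responses fitted upward from the DMSO control.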
# [13] = read-out: Vascular cell adhesion molecule 1 (VCAM1), VCAM1 (gene 7412); test: BSK_MyoF_VCAM1: BioMAP Diversity Plus: MyoF Assay for Vascular cell adhesion molecule 1 (VCAM1) Biomarker Activity (AID 2284231; active = hit-call score of the fitted dose curve at least 0.9, where 1 is the maximum; inactive = score below 0.9); conditions: primary human lung fibroblasts
# In short: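 VCAM-1 levels, lung fibroblasts, ELISA, 24 h exposure, increase scored relative to DMSO.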
# [14] = read-out: TIMP metallopeptidase inhibitor 1 (TIMP1), TIMP1 (gene 7076); test: BSK_MyoF_TIMP1: BioMAP Diversity Plus: MyoF Assay for TIMP metallopeptidase inhibitor 1 (TIMP1) Biomarker Activity (AID 2284269; active = hit-call score of the fitted dose curve at least 0.9, where 1 is the maximum; inactive = score below 0.9); conditions: primary human lung fibroblasts
# In short: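 Fibroblasts from human lung are dosed with chemical, cultured 24 h, and assayed for TIMP-1 by ELISA. Increases over the DMSO baseline are scored, with SRB total-protein staining run in parallel for cytotoxicity.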
# [15] = target: Peroxisome proliferator-activated receptor gamma (Homo sapiens) (UniProt P37231); test: ATG_PPARg_TRANS: Attagene TRANS-FACTORIAL HepG2 Assay for human Peroxisome Proliferator-activated Receptor-gamma (PPARg) (AID 2283007)
# In short: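 Transient transfection of HepG2 with GAL4-UAS-driven reporter units; chemical dosing 24 h; total RNA → oligo(dT) RT → PCR with reporter primers → 6-FAM primer extension → HpaI digest 2 h 37 C → capillary electrophoresis. Positive direction vs DMSO.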
# [16] = target: Peroxisome proliferator-activated receptor gamma (Homo sapiens) (UniProt P37231); test: OT_PPARg_PPARgSRC1_0480: Odyssey Thera (OT) 8-hour Protein-Complementation Assay for Peroxisome Proliferator-activated Receptor Gamma / SRC-1 Co-activator (AID 2283387);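 note: nuclear to cytoplasmic split Venus YFP fluorescence ratio reporting PPARg SRC-1 interaction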
# In short: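 Protein-fragment complementation in HEK293T: Venus YFP halves (residues 1-158, 159-239, mutated to IFP1/IFP2) fused to PPARg/SRC-1. 8 h exposure; N/C ratio at 488 nm; DMSO negative control.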
# [17] = CCTE_Shafer_MEA_acute_AB: CCTE's Alamar Blue Assay for Cytotoxicity in the Neural Acute Assay, Shafer Lab (AID 2284069);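 note: active compounds lower the viability signal compared with DMSO wells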
# In short: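 Metabolic activity in chemically exposed rat cortical neurons (MEA cultures, day 13/15 post-plating) measured via CellTiter Blue resazurin reduction, 544/590 nm fluorescence; fitted relative to DMSO, with signal loss indicating reduced viability.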
# [18] = target: Oxysterols receptor LXR-beta (Homo sapiens) (UniProt P55055); test: ATG_LXRb_TRANS: Attagene TRANS-FACTORIAL HepG2 Assay for human Liver X Receptor beta (LXRb) (AID 2282981); conditions: HepG2 Attagene TRANS GAL4-LXRb reporter, mRNA
# In short: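 In this TRANS format, exogenous chimeric NR-Gal4 protein activity, not endogenous factors, drives reporter expression in transfected human HepG2 cells. Exposure lasted 24 h; reporter mRNA was read by fluorescent capillary electrophoresis.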
# [19] = ATG_M_19_TRANS: Attagene TRANS-FACTORIAL HepG2 Assay for M19 Transcription Factor (Internal Marker) (AID 2282974); conditions: HepG2 Attagene TRANS-FACTORIAL M19 internal marker reporter
# In short: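 Fluorescence of 6-FAM-labelled reporter cDNA fragments, separated by capillary electrophoresis, served as the readout. These derived from HepG2 cells carrying transfected GAL4-UAS reporter units after 24 h dosing, with DMSO as negative control.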
# [20] = target: Peroxisome proliferator-activated receptor gamma (Homo sapiens) (UniProt P37231); test: OT_PPARg_PPARgSRC1_1440: Odyssey Thera (OT) 24-hour Protein-Complementation Assay for Peroxisome Proliferator-activated Receptor Gamma/ SRC-1 Co-activator (AID 2283388);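 note: nuclear to cytoplasmic ratio of reconstituted Venus YFP fluorescence in fixed imaged cells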
# In short: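 Cells carrying the PPARg/SRC-1 fragment-complementation reporter receive compound for 24 hours, are fixed and counterstained with Draq5, then imaged. Increased nuclear relative to cytoplasmic YFP fluorescence above DMSO baseline indicates binding activity.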
# Chain of Tumor necrosis factor (Homo sapiens) (P01375 whole entry, looked up): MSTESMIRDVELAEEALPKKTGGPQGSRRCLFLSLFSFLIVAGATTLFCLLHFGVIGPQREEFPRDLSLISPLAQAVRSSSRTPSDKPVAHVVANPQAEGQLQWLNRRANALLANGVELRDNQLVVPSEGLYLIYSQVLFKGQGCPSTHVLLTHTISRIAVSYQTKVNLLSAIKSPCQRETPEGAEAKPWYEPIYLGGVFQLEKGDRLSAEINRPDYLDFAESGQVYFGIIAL
# Chain of human RAR-related Orphan Receptor gamma (RORg), RORC (gene 6097) (P51449 whole entry, looked up, the tested form may be a part): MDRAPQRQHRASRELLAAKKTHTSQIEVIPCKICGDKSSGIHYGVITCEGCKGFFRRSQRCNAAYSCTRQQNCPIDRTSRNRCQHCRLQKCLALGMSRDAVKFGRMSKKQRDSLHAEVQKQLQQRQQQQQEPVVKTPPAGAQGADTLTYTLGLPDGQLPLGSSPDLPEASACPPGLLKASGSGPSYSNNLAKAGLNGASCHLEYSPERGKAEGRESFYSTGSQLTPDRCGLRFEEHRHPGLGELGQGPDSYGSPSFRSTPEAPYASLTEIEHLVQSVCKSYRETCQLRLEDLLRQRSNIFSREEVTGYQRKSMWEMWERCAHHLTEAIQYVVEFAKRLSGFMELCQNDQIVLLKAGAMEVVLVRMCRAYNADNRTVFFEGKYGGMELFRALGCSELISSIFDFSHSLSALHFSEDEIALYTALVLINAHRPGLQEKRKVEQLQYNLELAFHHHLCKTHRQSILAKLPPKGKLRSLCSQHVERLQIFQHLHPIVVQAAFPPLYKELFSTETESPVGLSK
# Chain of Peroxisome proliferator-activated receptor gamma (Homo sapiens) (P37231 whole entry, looked up, the tested form may be a part): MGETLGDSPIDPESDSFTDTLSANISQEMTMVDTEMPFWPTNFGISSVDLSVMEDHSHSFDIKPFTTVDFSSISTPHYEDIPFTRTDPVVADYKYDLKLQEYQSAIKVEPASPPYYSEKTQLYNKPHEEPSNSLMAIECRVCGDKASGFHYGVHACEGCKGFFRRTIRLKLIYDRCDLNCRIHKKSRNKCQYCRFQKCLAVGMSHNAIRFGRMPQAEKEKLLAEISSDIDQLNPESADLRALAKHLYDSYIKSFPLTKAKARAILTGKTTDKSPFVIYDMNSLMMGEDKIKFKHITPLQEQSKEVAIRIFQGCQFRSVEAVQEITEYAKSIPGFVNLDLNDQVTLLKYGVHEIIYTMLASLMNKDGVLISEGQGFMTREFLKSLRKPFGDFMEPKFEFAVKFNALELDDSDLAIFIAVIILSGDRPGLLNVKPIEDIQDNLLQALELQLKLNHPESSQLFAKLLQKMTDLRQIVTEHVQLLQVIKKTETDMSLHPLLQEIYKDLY
# Chain of Oxysterols receptor LXR-beta (Homo sapiens) (P55055 whole entry, looked up, the tested form may be a part): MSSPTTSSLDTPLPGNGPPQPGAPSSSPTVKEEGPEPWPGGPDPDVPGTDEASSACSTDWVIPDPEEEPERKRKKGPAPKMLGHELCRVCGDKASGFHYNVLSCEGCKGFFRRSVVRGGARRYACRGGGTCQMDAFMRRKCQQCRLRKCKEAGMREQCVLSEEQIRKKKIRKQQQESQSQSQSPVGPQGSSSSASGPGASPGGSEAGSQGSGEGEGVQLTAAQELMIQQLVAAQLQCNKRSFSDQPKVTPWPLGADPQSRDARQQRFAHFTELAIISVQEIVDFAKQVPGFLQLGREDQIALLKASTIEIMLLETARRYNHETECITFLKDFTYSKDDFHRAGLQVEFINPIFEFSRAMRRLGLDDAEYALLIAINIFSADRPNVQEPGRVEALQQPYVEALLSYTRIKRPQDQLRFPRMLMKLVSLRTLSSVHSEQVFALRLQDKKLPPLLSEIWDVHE
# Chain of Retinoic acid receptor RXR-alpha (Homo sapiens) (P19793 whole entry, looked up, the tested form may be a part): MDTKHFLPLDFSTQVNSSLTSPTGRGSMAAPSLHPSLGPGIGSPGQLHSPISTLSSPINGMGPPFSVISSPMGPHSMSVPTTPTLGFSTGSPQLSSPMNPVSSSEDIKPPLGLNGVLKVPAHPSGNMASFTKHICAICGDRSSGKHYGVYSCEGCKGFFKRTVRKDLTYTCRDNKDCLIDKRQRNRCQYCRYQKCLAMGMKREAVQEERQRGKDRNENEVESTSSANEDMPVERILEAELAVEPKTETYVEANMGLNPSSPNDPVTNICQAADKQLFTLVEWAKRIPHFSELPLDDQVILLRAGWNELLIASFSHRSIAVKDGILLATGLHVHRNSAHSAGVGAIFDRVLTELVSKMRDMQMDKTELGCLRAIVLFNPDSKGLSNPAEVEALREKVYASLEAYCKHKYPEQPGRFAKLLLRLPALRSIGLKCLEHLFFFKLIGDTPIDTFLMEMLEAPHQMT
# Chain of human Peroxisome Proliferator-activated Receptor alpha (PPARa), PPARA (gene 5465) (Q07869 whole entry, looked up, the tested form may be a part): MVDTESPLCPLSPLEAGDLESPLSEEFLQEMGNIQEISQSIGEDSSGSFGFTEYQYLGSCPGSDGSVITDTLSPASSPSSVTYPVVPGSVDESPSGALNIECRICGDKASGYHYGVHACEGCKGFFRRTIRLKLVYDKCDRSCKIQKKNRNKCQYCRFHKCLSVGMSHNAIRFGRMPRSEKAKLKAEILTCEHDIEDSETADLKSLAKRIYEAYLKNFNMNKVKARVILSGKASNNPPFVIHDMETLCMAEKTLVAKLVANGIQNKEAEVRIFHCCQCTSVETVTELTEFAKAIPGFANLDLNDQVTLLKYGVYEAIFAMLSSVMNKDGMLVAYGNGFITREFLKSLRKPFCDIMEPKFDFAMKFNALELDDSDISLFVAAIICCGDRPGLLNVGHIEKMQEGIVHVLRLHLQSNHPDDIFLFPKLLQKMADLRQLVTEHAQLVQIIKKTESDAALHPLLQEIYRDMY
structure (smiles),measurement,setting,value
Oc1cccc2ccccc12,outcome,[1],inactive
same,outcome,[2],inactive
same,outcome,[3],inactive
same,outcome,[4],inactive
same,outcome,[5],inactive
same,outcome,[6],inactive
same,outcome,[7],inactive
same,outcome,[8],inactive
same,AC50,[9],2.2 µM (active)
same,AC50,[10],0.0576 µM (active)
same,outcome,[11],inactive
same,outcome,[12],inactive
same,outcome,[13],inactive
same,outcome,[14],inactive
OC(C(F)(F)F)(C(F)(F)F)C(O)(C(F)(F)F)C(F)(F)F,AC50,[7],55.4 µM (active) and 36.9 µM (active)
same,AC50,[8],9.13 µM (active) and 9.49 µM (active)
same,AC50,[9],37 µM (active) and 28.2 µM (active)
same,AC50,[10],39.5 µM (active)
same,outcome,[10],inactive
same,AC50,[11],31 µM (active) and 24 µM (active)
same,AC50,[12],41.9 µM (active) and 40.2 µM (active)
same,AC50,[13],45.7 µM (active) and 41.7 µM (active)
same,AC50,[14],45.6 µM (active)
same,outcome,[14],inactive
O=S(=O)(O)c1cccc2ccccc12,outcome,[15],inactive
same,outcome,[2],inactive
same,outcome,[16],inactive
same,outcome,[5],inactive
same,outcome,[6],inactive
Cc1c(C(N)=O)cc([N+](=O)[O-])cc1[N+](=O)[O-],outcome,[17],inactive
CCCCCCOC(=O)CCCCCCCC(=O)OCCCCCC,outcome,[18],inactive
same,outcome,[1],inactive
COc1ccccc1OCC(O)CO (stereo unspecified),outcome,[19],inactive
same,outcome,[2],inactive
Oc1ccc(Oc2ccccc2)cc1,AC50,[15],28 µM (active)
CCC[Si](OC(C)=O)(OC(C)=O)OC(C)=O,outcome,[17],inactive
CC(C)C1OCCN1CCOC(=O)NCCCCCCNC(=O)OCCN1CCOC1C(C)C (stereo unspecified),outcome,[17],inactive
COc1ccccc1Oc1c(NS(=O)(=O)c2ccc(C(C)(C)C)cc2)nc(-c2ncccn2)nc1OCCO,outcome,[17],inactive
CCO[Si](OCC)(OCC)c1ccccc1,outcome,[19],inactive
CC(C)(C)NC(=O)[C@@H]1CN(Cc2cccnc2)CCN1C[C@@H](O)C[C@@H](Cc1ccccc1)C(=O)N[C@H]1c2ccccc2C[C@H]1O,outcome,[18],inactive
same,outcome,[2],inactive
O=C(O)Cc1c[nH]c2ccccc12,outcome,[19],inactive
same,outcome,[18],inactive
CC[N+](CC)(CC(=O)Nc1c(C)cccc1C)Cc1ccccc1 (tested in a mixture with another compound),outcome,[3],inactive
same,outcome,[4],inactive
same,outcome,[16],inactive
same,outcome,[20],inactive
same,outcome,[5],inactive
same,outcome,[6],inactive
C=C(C)C(=O)OCC1CCCO1 (stereo unspecified),outcome,[18],inactive
CNCCC(Oc1ccc(C(F)(F)F)cc1)c1ccccc1 (stereo unspecified),outcome,[17],inactive
